Assay [1] is described as follows: PERK-eIF2a-CHOP pathway stimulators, retested – cell-based, CHO-CHOP luciferase reporter, single concentration, confirmation (AID 463112; in the data active = activation above about 33%;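 also: 0% = DMSO wells and 100% = tunicamycin 10 µg/mL wells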). The following applies: CHO-CHOP cells, CHOP-luciferase reporter luminescence; at 10 µM; stronger effect = higher value; percent of tunicamycin response, DMSO as zero. For orientation: Reporter assays use an easily measured gene product as a stand-in for the process of interest.

Assay [2] has as its target Protein Mdm4 (Homo sapiens) + E3 ubiquitin-protein ligase Mdm2 (Homo sapiens) (UniProt O15151+Q00987). Description: human Mdm2/MdmX binding disruption – cell-based, luminescence, single concentration, set 2, confirmation (AID 504601;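 active = mean inhibition of the luminescence signal across two replicates at or above 26 percent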). The following applies: SaOS-2 split-luciferase Mdm2/MdmX complementation, at 8 µM, stronger effect = higher value.
Assay [3] can be described thus: NF-kB reporter suppression in CF airway cells – cell-based, GFP fluorescence, single concentration, confirmation (AID 602472; in the data active = inhibition above about 40%;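 also: stimulus PAF is a Pseudomonas aeruginosa filtrate and not platelet activating factor; plate controls were DMSO wells with stimulus for no effect and unstimulated DMSO wells for full effect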). The following applies: KKLEB CF airway cells, PAF-induced NF-kB-GFP fluorescence, overnight; at 5 µM; stronger effect = higher value.
Assay [4] in a line: HIF-2a driven luciferase blockers, single dose – luminescence, 786-0 RCC cells, confirmation (AID 651580;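 active = mean inhibition across four replicates of at least 40 percent at the single tested concentration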). The following applies: HIF-2a luciferase reporter luminescence, overnight, at 18.8 µM, stronger effect = higher value.
A short description of assay [5]: HIF-1a luciferase reporter signal reduction – MiaPaCa-2 cells, single concentration, counter-screen for HIF-2a inhibitor project, confirmation (AID 651589;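 active = mean inhibition of the reporter signal across four replicates at the single tested dose of 50% or more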). The following applies: MiaPaCa-2 HIF-1a luciferase reporter, desferoxamine, overnight; at 18.8 µM; stronger effect = higher value.
A short description of assay [6]: NFkB reporter suppression in cystic fibrosis bronchial cells – cell-based, uHTS hits, panel, cytotoxicity readout, dose response (AID 624344). The following applies: CF bronchial epithelial cells, PAF-induced NFkB reporter inhibition, with PAF, run 1; at 79 µM (top of the series) unless noted.
Assay in assay [7]: as above
The following applies: CF bronchial epithelial cells, PAF-induced NFkB reporter inhibition, with PAF, run 2; at 79 µM (top of the series) unless noted.

The nature of assay [8]: Brca1-Bard1 BiLC signal decrease – luminescence, single concentration, counter-screen for Mdm2/MdmX interaction inhibitor project, confirmation (AID 504668; call rule not given here). The following applies: Brca1/Bard1 bimolecular luciferase complementation counterscreen, at 8 µM, stronger effect = higher value. (In general: A counterscreen serves to expose hits that act by an unwanted route or on another target.)

Assay [9] concerns the target Sentrin-specific protease 8 (Homo sapiens) (UniProt Q96LD8). Description: human SENP8 peptidase blockers, hit retest – biochemical, luminescence, single concentration, confirmation (AID 488912;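 active = mean inhibition across replicates above about 50%, limit read from the data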). The following applies: Recombinant SENP8, Z-RLRGG-aminoluciferin luminescence, 60 min; at 12.5 µM; stronger effect = higher value.
The target in assay [10] is Sentrin-specific protease 6 (Homo sapiens) (UniProt Q9GZR1). The assay can be described thus: inhibition of human SENP6 catalytic domain – biochemical, luminescence, single concentration, confirmation (AID 488915). The following applies: recombinant SENP6, Z-RLRGG-aminoluciferin luminescence; at 12.5 µM; stronger effect = higher value.
Sentrin-specific protease 6 (Homo sapiens), sequence (Q9GZR1 628-1112 limits assumed): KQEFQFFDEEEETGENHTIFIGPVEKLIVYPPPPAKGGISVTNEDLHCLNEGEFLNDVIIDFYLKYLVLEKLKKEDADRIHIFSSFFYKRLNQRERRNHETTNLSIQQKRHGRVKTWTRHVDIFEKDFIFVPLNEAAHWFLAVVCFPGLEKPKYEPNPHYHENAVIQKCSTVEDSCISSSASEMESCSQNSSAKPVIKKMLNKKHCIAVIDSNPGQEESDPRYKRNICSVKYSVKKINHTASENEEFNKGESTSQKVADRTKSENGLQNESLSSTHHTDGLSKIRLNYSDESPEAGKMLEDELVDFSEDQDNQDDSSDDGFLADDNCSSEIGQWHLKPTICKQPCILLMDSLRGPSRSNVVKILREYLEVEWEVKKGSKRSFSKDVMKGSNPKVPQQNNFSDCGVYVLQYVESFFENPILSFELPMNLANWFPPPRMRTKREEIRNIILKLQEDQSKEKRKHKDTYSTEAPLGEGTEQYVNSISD
The target of assay [11] is Sentrin-specific protease 7 (Homo sapiens) (UniProt Q9BQF6). The assay can be described thus: human SENP7 peptidase blockers, hit retest – biochemical, luminescence, single concentration, confirmation (AID 488917). The following applies: recombinant SENP7, Z-RLRGG-aminoluciferin luminescence, 40 min; at 12.5 µM; stronger effect = higher value.
Sentrin-specific protease 7 (Homo sapiens), sequence (Q9BQF6 706-1050 limits assumed): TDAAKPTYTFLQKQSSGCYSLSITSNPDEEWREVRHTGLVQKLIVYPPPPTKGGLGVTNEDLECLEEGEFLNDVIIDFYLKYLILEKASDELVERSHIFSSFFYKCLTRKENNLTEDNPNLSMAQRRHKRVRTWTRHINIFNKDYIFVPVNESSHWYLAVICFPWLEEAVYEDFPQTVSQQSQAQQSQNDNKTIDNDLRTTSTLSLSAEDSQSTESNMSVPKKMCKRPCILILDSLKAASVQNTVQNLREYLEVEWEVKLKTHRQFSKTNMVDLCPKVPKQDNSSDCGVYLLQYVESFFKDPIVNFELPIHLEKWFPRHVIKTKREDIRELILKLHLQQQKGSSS
Assay [12] concerns the target Caspase-3 (Homo sapiens) (UniProt P42574). The assay can be described thus: human caspase-3 activity blockade, out-of-family – biochemical, single concentration, selectivity assay for SENP inhibitor project, confirmation (AID 488918;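 active = mean inhibition above about 50%, limit read from the data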;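 also: plate controls were enzyme with DMSO for no effect and wells without caspase-3 for full effect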). The following applies: purified caspase-3, Z-DEVD-aminoluciferin luminescence, 60 min; at 12.5 µM; stronger effect = higher value.
A short description of assay [13]: Ultra-Glo luciferase signal interference – biochemical, single concentration, SENP8 reaction pre-completed, artefact control for SENP inhibitor project, confirmation (AID 488919;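 active = mean inhibition above about 50% when retested at one dose, limit read from the data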;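 also: plate controls were DMSO wells with completed reaction for no effect and substrate without enzyme for full effect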). The following applies: Pre-incubated SENP8/Z-RLRGG-aminoluciferin, luciferase luminescence interference; at 12.5 µM; stronger effect = higher value.
For assay [14], the target named is Tumor necrosis factor receptor superfamily member 10B (Homo sapiens) (UniProt O14763). Description: viability loss of caspase-8 NB7 cells with TRAIL – with/without TRAIL, luminescence panel, confirmation (AID 651596; in the data active = activity above about 50%). The following applies: NB7 neuroblastoma + caspase-8, TRAIL sensitization, NB7 Caspase-8, with TRAIL, mean of runs, at 10 µM, stronger effect = higher value.
Tumor necrosis factor receptor superfamily member 10B (Homo sapiens), sequence (O14763 whole entry, looked up): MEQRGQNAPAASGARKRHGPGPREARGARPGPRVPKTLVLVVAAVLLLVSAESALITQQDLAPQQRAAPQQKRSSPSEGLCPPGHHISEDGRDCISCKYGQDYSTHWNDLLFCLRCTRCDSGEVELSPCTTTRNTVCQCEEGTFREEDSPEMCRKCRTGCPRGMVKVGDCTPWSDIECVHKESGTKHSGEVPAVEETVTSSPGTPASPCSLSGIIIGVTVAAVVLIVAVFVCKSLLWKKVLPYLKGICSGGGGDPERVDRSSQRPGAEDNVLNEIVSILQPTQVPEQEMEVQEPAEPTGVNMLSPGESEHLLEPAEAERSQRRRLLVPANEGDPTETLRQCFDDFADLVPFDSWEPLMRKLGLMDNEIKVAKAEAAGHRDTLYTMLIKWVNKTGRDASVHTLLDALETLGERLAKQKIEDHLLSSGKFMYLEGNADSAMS

Assay in assay [15]: as above
The following applies: NB7 neuroblastoma + caspase-8, without TRAIL, NB7 Caspase-8, without TRAIL, mean of runs, at 10 µM.

Assay [16] deals with Tumor necrosis factor receptor superfamily member 10B (Homo sapiens) (UniProt O14763). The assay can be described thus: compound enhancement of TRAIL-induced cell killing – NB7 cells plus caspase-8, luminescence, panel, dose response (AID 652002). The following applies: NB7 neuroblastoma +caspase-8, TRAIL sensitization, luminescence viability, NB7+Caspase-8, with TRAIL, run 1; at 12.5 µM (top of the series).

For assay [17] the target is unchanged. The assay is described as above. The following applies: NB7 neuroblastoma +caspase-8, TRAIL sensitization, luminescence viability, NB7+Caspase-8, with TRAIL, run 2; at 12.5 µM (top of the series).
Assay in assay [18]: as above
The following applies: NB7 neuroblastoma +caspase-8, no TRAIL, compound-alone cytotoxicity counter-screen, luminescence viability, NB7+Caspase-8, run 1; at 12.5 µM (top of the series) unless noted.

Assay in assay [19]: as above
The following applies: NB7 neuroblastoma +caspase-8, no TRAIL, compound-alone cytotoxicity counter-screen, luminescence viability, NB7+Caspase-8, run 2; at 12.5 µM (top of the series) unless noted.

The list shows a part of the results. Activity calls are given as the source filed them.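 The calls were made as follows, unless noted: active = mean inhibition above about 50% in the one-dose retest (limit read from the data); inactive = the rest.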

The record followed here is PubChem BioAssay.

Caspase-3 (Homo sapiens), sequence (P42574 28-227 limits assumed): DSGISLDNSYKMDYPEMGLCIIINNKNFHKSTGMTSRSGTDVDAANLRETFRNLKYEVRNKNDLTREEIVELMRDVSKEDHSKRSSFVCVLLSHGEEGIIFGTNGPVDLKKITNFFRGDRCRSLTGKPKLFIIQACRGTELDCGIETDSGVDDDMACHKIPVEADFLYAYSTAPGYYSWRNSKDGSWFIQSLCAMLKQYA
Sentrin-specific protease 8 (Homo sapiens), sequence (Q96LD8 whole entry, looked up, the tested form may be a part): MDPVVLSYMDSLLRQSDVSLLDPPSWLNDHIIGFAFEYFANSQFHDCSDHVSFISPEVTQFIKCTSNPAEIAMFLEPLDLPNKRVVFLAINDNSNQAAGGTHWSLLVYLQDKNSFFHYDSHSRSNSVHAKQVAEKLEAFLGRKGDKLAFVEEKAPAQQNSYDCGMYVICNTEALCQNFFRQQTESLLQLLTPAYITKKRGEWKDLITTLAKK
Protein Mdm4 (Homo sapiens) + E3 ubiquitin-protein ligase Mdm2 (Homo sapiens), sequence (O15151 whole entry, looked up): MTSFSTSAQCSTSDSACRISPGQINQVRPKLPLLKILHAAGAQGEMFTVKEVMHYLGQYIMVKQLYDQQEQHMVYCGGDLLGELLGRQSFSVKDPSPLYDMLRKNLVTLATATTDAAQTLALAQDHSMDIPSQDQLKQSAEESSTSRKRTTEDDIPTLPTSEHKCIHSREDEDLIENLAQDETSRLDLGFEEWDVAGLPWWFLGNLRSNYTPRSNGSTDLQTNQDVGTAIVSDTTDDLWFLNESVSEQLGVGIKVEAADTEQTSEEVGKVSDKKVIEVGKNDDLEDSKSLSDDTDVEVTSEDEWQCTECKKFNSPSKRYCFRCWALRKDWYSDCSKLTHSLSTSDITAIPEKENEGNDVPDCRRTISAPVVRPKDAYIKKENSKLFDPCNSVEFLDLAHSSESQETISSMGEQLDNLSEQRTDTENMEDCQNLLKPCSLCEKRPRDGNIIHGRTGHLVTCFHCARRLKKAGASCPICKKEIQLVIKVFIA
Protein Mdm4 (Homo sapiens) + E3 ubiquitin-protein ligase Mdm2 (Homo sapiens), sequence (Q00987 whole entry, looked up): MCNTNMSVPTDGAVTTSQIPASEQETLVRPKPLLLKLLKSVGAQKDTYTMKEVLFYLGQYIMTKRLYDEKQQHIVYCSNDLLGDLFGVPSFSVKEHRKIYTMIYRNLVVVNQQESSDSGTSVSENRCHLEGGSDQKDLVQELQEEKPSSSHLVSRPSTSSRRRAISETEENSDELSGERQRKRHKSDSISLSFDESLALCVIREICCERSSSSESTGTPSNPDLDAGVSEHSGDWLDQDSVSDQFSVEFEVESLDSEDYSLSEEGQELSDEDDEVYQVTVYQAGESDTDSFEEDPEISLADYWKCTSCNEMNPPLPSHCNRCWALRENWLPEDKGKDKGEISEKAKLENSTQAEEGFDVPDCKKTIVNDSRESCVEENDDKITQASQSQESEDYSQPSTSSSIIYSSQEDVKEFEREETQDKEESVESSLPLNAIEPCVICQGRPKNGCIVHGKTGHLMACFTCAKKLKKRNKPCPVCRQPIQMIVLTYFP

What is called inhibition is the change of the read-out against control, counted positive when it falls. As to `N#Cc1cccc(NC(=O)COC(=O)c2ccccc2C(=O)c2ccc(Cl)c([N+](=O)[O-])c2)c1`, the activation in assay [1] was 26.1% (inactive). The inhibition in assay [2] is 103% (active); in assay [3] it was 108% (active); in assay [4], 55.9% (active); in [5], 108% (active); in assay [6], 103%; in assay [7] it was 111%.
Regarding `S=C1SCN(CCN2CCOCC2)CN1Cc1ccccc1`, the activation in assay [1] was 102% (active).
On to `CC1(C)CCSC(/C=C/c2ccccc2)=N1`, for which the activation in assay [1] was 68% (active). The inhibition is 30.5% (active) in assay [8] and -24.9% (inactive) in assay [3].
As for `O=[N+]([O-])c1ccc(C=Nc2ccc(Cl)cc2Cl)s1`, the activation in [1] was 74.2% (active). Besides, the inhibition in [9] is 9.7% (inactive); in assay [10], 19.4% (inactive); in assay [11] it was 18.5% (inactive); in [12], 7.4% (inactive); in assay [13], 8.1% (inactive).
Consider `CCOC(=O)/C=c1\s/c(=C\c2ccc(C#N)cc2)c(=O)n1CC(=O)Nc1cccc(C)c1C`, for which the activation in assay [1] was 1.05% (inactive).
Still for that read-out and setting: in the case of `CCOc1ccc2nc(Cl)c(C3CC(c4ccccc4)=NN3C(=O)c3cccs3)cc2c1` (configuration not stated) it was -1.15% (inactive).
On to `Fc1ccccc1-c1cc2cc3c(cc2cn1)OCO3`, for which the inhibition in assay [9] was 49.5% (inactive); in assay [10], 79.9% (active); in [11], 79.1% (active); in assay [12] it was 51.6% (active); in assay [13] it was 7.4% (inactive).
For the compound `COc1cc(NC(=O)c2cncc(-c3ccc(C#N)cc3)c2)cc(C(=O)Nc2cccc(C(F)(F)F)c2)c1`, the activation in assay [1] was 83.5% (active). Further, the activity is 54.6% in [14] and 26.9% in assay [15]. Further, the activity, % sensitization was -1.86% in assay [16], -1.47% in [17], -11.8% in [18] and -16.3% in [19].
For the compound `c1csc(-c2nc(-c3ccncc3)no2)c1`, the inhibition is 19.7% (inactive) in [9]; 47.2% (inactive) in [10]; 83.4% (active) in [11]; 80.4% (active) in assay [12]; 42.1% (inactive) in assay [13].
`CCn1nccc1C(=O)Nc1ccc(Cl)c(Cl)c1`: the inhibition was 61.1% (active) in assay [9]; 57.7% (active) in [10]; 80.6% (active) in assay [11]; 35.5% (inactive) in [12]; 66.5% (active) in assay [13].
As to `CNc1nc(Nc2ccc(C)c(Cl)c2)nc(N)c1[N+](=O)[O-]`, the inhibition was 97.8% (active) in assay [9]; 98.7% (active) in [10]; 103% (active) in [11]; 96.9% (active) in assay [12]; 18.3% (inactive) in assay [13].
For `c1ccc(CN=C2Nc3ccccc3CS2)nc1`, in that order: 48.6% (inactive), 41.9% (inactive), 74.7% (active), 76.5% (active) and 57.5% (active).
In the case of `O=c1c2ccccc2ncn1/N=C/c1ccccc1`, the inhibition in assay [9] is 2.5% (inactive); in assay [10], 80.2% (active); in [11], 97% (active); in assay [12], 86.6% (active); in [13], 69% (active).
As for `O=C(OC1CCOC1=O)c1ccc(-c2nc3ccccc3s2)s1` (configuration not stated), the inhibition in assay [9] is 92.5% (active); in [10], 95.8% (active); in [11], 100% (active); in assay [12], 96.3% (active); in assay [13], 83.8% (active).
Turning to `Cc1cccc(-n2ncc(Cl)c(Cl)c2=O)c1`, the activation in assay [1] is 29.5% (inactive). The inhibition in [4] was 26.4% (inactive); in assay [5] it was 101% (active). Besides, the activity in assay [14] was found to be 99.6%; in [15] it was 99.7%.
Take `CCc1ccc(NC(=O)C(=O)NNC(=O)c2cccs2)cc1`: the inhibition in assay [9] was 58.4% (active); in assay [10], 73.4% (active); in assay [11], 93.2% (active); in assay [12], 89.9% (active); in assay [13] it was 5.2% (inactive).
For `COc1ccc(C(=O)Nc2ccc(F)cc2F)cc1`, in that order: -4.2% (inactive), 60.2% (active), 87.6% (active), 87.1% (active) and 67.9% (active).
For `Cc1ccccc1Nc1nc(-c2cccnc2)cs1`, in that order: 70.3% (active), 66.9% (active), 86.9% (active), 52.8% (active) and 69.4% (active).
On to `COc1ccc2nc(Nc3nc4cc5c(cc4s3)OCCO5)sc2c1`, for which the inhibition was 20.4% (inactive) in assay [9]; 63% (active) in assay [10]; 71.6% (active) in [11]; 31.8% (inactive) in assay [12]; 24.3% (inactive) in assay [13].
For `CCCCSc1nnc(-c2ccc(C)cc2)o1`, in that order: 19.5% (inactive), 60.5% (active), 85.3% (active), 55% (active) and 23.2% (inactive).
As to `COc1ccc(/C=C2/SC(=O)N(CCCCCC(=O)Nc3ccccc3C(=O)O)C2=S)cc1`, the inhibition in assay [9] is -4.2% (inactive); in assay [10], 0.2% (inactive); in assay [11], 2.7% (inactive); in assay [12], -3.8% (inactive); in assay [13] it was 8.6% (inactive).
For the compound `COc1cccc(-c2nc3cc(C)ccc3o2)c1`, the inhibition was 96.1% (active) in assay [9]; 99.2% (active) in assay [10]; 102% (active) in assay [11]; 96.9% (active) in [12]; 94.2% (active) in [13].
Regarding `O=C1C=CC(=O)N1c1ccc(N2CCCCC2)cc1`, the activation in [1] is 60.2% (active). For the same compound, the inhibition in assay [4] is 17.3% (inactive); in assay [5], -4.26% (inactive).
As to `CC1=CC(C)(C)Nc2ccc(OC(=O)CN3C(=O)C4CCCCC4C3=O)cc21` (configuration not stated), in assay [1], the activation was 68% (active). For the same compound, the inhibition was 86.9% (active) in assay [4] and 86.2% (active) in [5].
For the compound `O=C(CCl)Nc1cccc(CP(=O)(c2ccccc2)c2ccccc2)c1`, the activation in [1] is 34% (active). The inhibition in [8] is 27.6% (active); in assay [3], -20.6% (inactive); in [4], 22.9% (inactive); in assay [5] it was 51.3% (active).
